# Test results as given in the supplement of paper PMC6555819.
# Columns and labels:
# Experiment in all cases: PBM binding z-score (relative to random genomic background probes); higher = stronger binding; sequences stand for … in GC…GCGATTGACAGCGTAGAATGAAGG
# [1] = system: PPARg:RXRa DBDmut IVT, anti-RXR (DBD mutation: RXRa K156A/R161A, NR concentration 270 nM, RXRa partner concentration 90 nM)
# Outline: (§1)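 Each nuclear receptor dimer, without ligand, was incubated for 1 h on custom Agilent 4×180K protein-binding microarrays. Binding was detected with antibodies against each partner (one per run), and scanned fluorescence was regression-normalized. The binding z-scores are referenced to random human genomic background probes.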
# [2] = system: PPARg:RXRa IVT, anti-PPARg (NR concentration 270 nM, RXRa partner concentration 90 nM)
# Outline: as §1
# [3] = system: PPARg DBDmut:RXRa IVT, anti-PPARg (DBD mutation: PPARg1 K132A/R137A, NR concentration 270 nM, RXRa partner concentration 90 nM)
# Outline: as §1
# [4] = system: PPARg DBDmut IVT, anti-PPARg (DBD mutation: PPARg1 K132A/R137A, NR concentration 270 nM)
# Outline: as §1
# [5] = system: PPARg homodimer (NR concentration 180 nM)
# Outline: as §1
# [6] = system: PXR:RXRa (NR concentration 270 nM, RXRa partner concentration 90 nM)
# Outline: as §1
# [7] = system: PXR homodimer (NR concentration 270 nM)
# Outline: as §1
# [8] = system: RARa:RXR (NR concentration 270 nM, RXRa partner concentration 90 nM)
# Outline: as §1
# [9] = system: RARa homodimer (NR concentration 270 nM)
# Outline: as §1
# [10] = system: RARb:RXRa (NR concentration 270 nM, RXRa partner concentration 90 nM)
# Outline: as §1
Sequence,PBM binding z-score [1],PBM binding z-score [2],PBM binding z-score [3],PBM binding z-score [4],PBM binding z-score [5],PBM binding z-score [6],PBM binding z-score [7],PBM binding z-score [8],PBM binding z-score [9],PBM binding z-score [10]
CGAACTAGGGCAGAACAGGACAGTGAAGGATGAT,5.8,5.34,0.749,1.12,0.692,-0.477,-0.0295,0.592,0.348,0.687
CGTCCAAGGTCAAGGCTAGGTCAGTGAAAGCATT,3.68,4.19,-0.104,-0.338,5.83,5.03,1.42,6.19,1.29,5.43
ACTAGTTGGTCTGCTGAGGTCACACACAATTCGG,0.557,1.95,0.686,1.46,2.32,4.42,1.43,3.73,0.842,3.2
TCGAGTAGGTTACTCGGGGCATTCAGCCAACATA,3.23,2.79,-0.543,-0.378,-0.112,0.641,-0.427,0.651,-1.03,0.57
ATCTCTAGGTAACAAGTTCAATGAAAGAGAGGAC,3.6,3.31,1.41,1.75,1.45,2.68,3.18,1.75,1.83,2.18
CCTACTGGGCCATTCAGAGCTCATTGATCATATG,4.75,3.12,-0.435,-0.6,-0.275,-0.612,-0.562,-0.258,-0.409,-0.143
CCTTACGGGTCAAGAGGTTATAGCACGACGAGCG,2.73,3.77,0.866,0.102,2.77,3.63,0.116,5.26,0.579,4.3
TCATATAGGTAAATGCTCGGTGAAAGTCCGATCT,4.09,1.97,0.975,0.65,0.847,0.631,0.54,0.843,0.605,0.474
ATCTCCAGGTAAAGTTCAGTGAAAGATCGATAGA,0.492,0.889,1.11,0.586,1.7,2.32,2.13,1.81,1.45,2.78
CCTTACGGATCACTCCAGGTTATAGCATCGGAGT,0.299,0.0369,0.0149,0.787,1,0.823,0.761,0.748,1.26,0.105
CGTCCAAGGTCATAGGAGGTCAGTCAAGACAGAT,3.31,4.37,0.231,0.0229,4.04,6.74,4.16,5.99,1.15,5.37
CCTGCTAGGTCATGGTCGGCTAATCTACAGTATG,4.22,3.41,0.753,-0.172,1.51,1.41,-0.226,2.46,-0.276,3.93
CTCGAAAGGTCGGTTGAGGGGAGTATACGGATAA,-0.0517,0.459,0.19,0.356,0.859,1.51,-0.0252,1.79,-0.0195,3.02
CCTACTGGGCCAGAGGTCATTGATTCCAATGCTC,3.69,4.99,0.0395,-0.7,2.97,4.8,1.58,4.62,0.505,3.63
TCTGCTAGCTCAACGATGGTCAGCTAATCTGCTA,0.317,-0.338,-0.717,-0.143,-1.44,-0.381,-0.501,-0.407,-1.12,-0.267
CCGACTGGGGCAAGGTTACCATCACGCACAGCCA,3.35,3.48,-0.952,-0.665,0.946,0.175,0.0478,0.822,-0.0498,1.5
CCTAGGTGGTCAAGGTCACACACGCTATAGGTAC,1.34,3.54,0.368,0.561,4.82,4.24,1.58,4.44,1.3,4.22
CAAACTAGGTCACCGGCAGGTCAAAGTCCGCATG,8.64,8.72,2.38,0.783,4.83,5.26,0.922,6.42,1.55,4.93
CGTGCAAGGTCAATGCTAGGTCAGTGAAAGCATT,3.32,4.08,0.426,-0.53,3.59,4.91,0.967,6.46,0.996,5.34
TTACCAAGGTGAGCTGAGGTCGTTCATCCAACTC,1.05,2.17,-0.164,-0.434,-0.159,5.33,0.906,1.82,-0.552,1.74
CCTGCTAGGTCAATGGTCAGGTAAAGCAGCTCGC,4.38,4.23,0.154,-0.732,1.38,0.832,-0.154,1.93,-0.238,3.81
CCTACTGGGCCACGAAAGGTCATTGACTCAGTGA,5.69,5.8,0.0683,-0.677,2.13,5.15,1.92,5.49,0.622,4.03
CTCGAAAGGTCGGTTTAGGTGAGTATACGGATAA,0.133,0.896,0.666,0.13,1.29,1.51,0.344,1.64,0.736,2.66
